Screening data from PubChem.
Compounds with a hit are over-represented: about 19% of the library has one in this group of screens.
HT1080 IDH1KD tx – toxicity to HT-1080 IDH1 knockdown cells (counter line); HT-1080 IDH1 knockdown viability, ATP luminescence, 48 h; Potency, µM (series often up to 46.1 µM), without a hit: at the top dose activity, negative = toxicity, actives largely listed as cytotoxic; actives 2% (n = 360,000); AID 686971;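 note: potency is the fitted concentration of half-maximal effect; 0% = DMSO wells and -100% = cell-free medium wells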
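% activity derives from luminescence (CellTiter-Glo), normalised to DMSO and no-cell wells. HT-1080-IDH1KD cells, 750/well, had 48 h compound exposure at 37 °C.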
IL-1B inflam inh – inhibitors of inflammasome signaling (IL-1 beta secretion); THP-1 LPS/ATP IL-1B secretion, AlphaLISA, 16 h; stronger effect = lower value; activity change, % at 57.5 µM; actives 4.7% (n = 360,000); AID 743279; in the data active = activity change below about -50%; inconclusive = mostly about -30% to -49%
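THP-1 cells pretreated 1 hr with compounds (up to 57.5 uM final), then stimulated with LPS (250 ng/mL final) plus ATP (1.25 mM final); secreted IL-1B measured by AlphaLISA after 16 hr, decreased signal indicating inhibition.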
DT40 TDP1 no CPT – qHTS for Inhibitors of human tyrosyl-DNA phosphodiesterase 1 (TDP1): qHTS in cells in absence of CPT; DT40 Tdp1-/- hTDP1 cells, no CPT, ATP luminescence, 48 h; Potency, µM (top dose mostly 46.2 µM), for inactives: at the top dose activity change, negative = growth inhibition, actives largely listed as inhibitors; actives 15% (n = 420,000); AID 686978, 2013; note: potency is the fitted concentration of half-maximal effect; nearly all actives have a fitted effect of over 55% in size
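No-CPT arm: Tdp1-/-;hTDP1 DT40 cells (400/well) plus compounds, incubated ≥48 hr at 37 °C. Readout CellTiter-Glo luminescence.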
TDP1 cell CPT – DT40-hTDP1 cell growth loss with CPT. chicken DT40 Tdp1-/-;hTDP1 cells + 20 nM CPT, ATP luminescence, 48 h. Potency, µM (top dose mostly 46.2 µM), for the others: top-dose activity change, negative = growth inhibition, most hits filed as inhibitors. actives 12% (n = 420,000). AID 686979; note: potency is the fitted concentration of half-maximal effect; nearly all actives have a fitted effect of over 55% in size
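Chicken DT40 Tdp1-/- cells complemented with human TDP1, 400 cells/well, exposed to compounds plus 20 nM camptothecin for at least 48 h at 37 C; viability read as ATP content by CellTiter-Glo luminescence.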
HT1080NT lethal – kills 2HG-producing HT-1080-NT fibrosarcoma cells. HT-1080-NT fibrosarcoma viability, CellTiter-Glo ATP luminescence, 48 h. actives 1.6% (n = 360,000). Potency, µM (titrated, usually from 46.1 µM), inactives show at the highest dose activity, negative = less viability, hits mostly cytotoxic. AID 686970;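 note: NT is the 2HG producing partner of a matched IDH1 knockdown line; potency is the fitted concentration of half-maximal effect; 0% = DMSO-treated cells and -100% = media-only wells without cells; nearly all actives have a fitted effect of over 55% in size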
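Viability by CellTiter-Glo luminescence after 48 h compound exposure at 37C of HT-1080-NT cells (750/well, RPMI, 5% FBS). % activity scaled between DMSO wells and medium-only wells, then curve-fitted and categorized by curve class.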
* marks the source's active call; other numbers are inactive results; ? = inconclusive; . = no result shown; [ ] = remark or other dose. Unless noted, calls come from the whole dose curve; as a rule, active = well fitted curve in the direction sought with a large enough effect; inconclusive = small, poorly fitted or top-dose-only effect, or another doubt; inactive = no such curve, though single readings can be large; an effect the other way counts as inactive or inconclusive. Unless noted, % is set by controls: 0 for no effect and ±100 for the full control effect.

SMILES	HT1080 IDH1KD tx	IL-1B inflam inh	DT40 TDP1 no CPT	TDP1 cell CPT	HT1080NT lethal
CC(=O)NC(CC(=O)N1CCCC1)c1ccccc1 (stereo unspecified)	23.5%	12.0	3.0%	1.6%	15.8%
O=C(N/N=C/c1cccc(Oc2ccccc2)c1)c1ccncc1	2.6%	56.5	-3.0%	-5.3%	-1.1%
CCCc1cc(=O)[nH]c(SCC(=O)Nc2sc(C(N)=O)c(C)c2C(=O)OCCOC)n1	2.59µM*	-10.0	-23.1%	?	2.31µM*
CN=c1scc(C)n1/N=C/c1ccc(O)cc1	-10.7%	-12.9	23.1µM*	?	-1.9%
CCN1CCN(C(=S)Nc2ccc3nc(N4CCN(CC)CC4)cc(C)c3c2)CC1	?	?	?	-83.4%	-21.5%
Cc1nn(C)c(C)c1Nc1ccc(N2C(=O)C3C4C=CC(C4)C3C2=O)cc1[N+](=O)[O-] (stereo unspecified)	-1.1%	43.5	23.1µM*	?	16.8%
NC(N)=Nc1nc(-c2ccccc2)c2cc(F)ccc2n1	20.6µM*	-89.9*	11.6µM*	20.6µM*	20.6µM*
Oc1cc2c(cc1CN1CCN(c3cccc(C(F)(F)F)c3)CC1)CCC2	-3.2%	8.2	-10.2%	-26.4%	1.4%
Cc1ccc(-c2nc(NC(=O)c3cc(C(C)(C)C)nn3C)sc2C)cc1Cl	3.3%	-0.8	?	?	3.8%
Cc1ccc(C)c(S(=O)(=O)N2CCN(CC(=O)NC(C)c3ccccc3)CC2)c1 (stereo unspecified)	13.0%	-15.1	-16.5%	-2.1%	9.7%
Cc1ccc(NC(=S)N/N=C/c2c(C)nn(-c3ccccc3)c2N2CCCC2)cc1	21.8%	29.6	?	12.4%	5.1%
O=C(c1ccc(F)cc1)N1CCCCC(S(=O)(=O)c2ccccc2)C1=O (stereo unspecified)	-13.7%	35.7	?	?	-4.2%
Cc1ccc(Cl)cc1N1CCN(C(c2cccnc2)c2nnnn2C2CCCCC2)CC1 (stereo unspecified)	-4.7%	-52.6*	?	?	12.4%
O=C(c1ccc(F)cc1)N1c2ncnn2C2(CCCCC2)[C@@H]2CCCC[C@@H]21	.	.	20.6µM*	?	.
CC(C)Oc1cc(F)ccc1-c1cc(C(=O)NC2CCCCC2)[nH]n1	3.2%	0.0	?	20.6µM*	4.5%
CC(C)(C)OC(=O)N1CCC(c2c(C(=O)N3CCN(C(=O)c4ccco4)CC3)cnn2-c2ccc(F)cc2F)CC1	3.3%	-16.2	?	?	0.0%
CCCCCCCCCCCCCCC[C@@H](O)[C@H](CO)NC(=O)CCCCCCC	.	.	0.0%[4.12 µM]	?	.
O=C(Cc1cccc2ccccc12)OCn1nnc2ccccc2c1=O	-1.2%	14.3	-4.4%	-8.0%	0.0%
CCCc1cc(N2CCN(c3ccccn3)CC2)n2nc(C)c(-c3ccccc3)c2n1	6.2%	-10.3	?	?	-1.6%
COc1ccc(Cl)cc1NC(=O)C1CCN(c2ncnc3c2nc2n3CCCCC2)CC1	.	.	9.2µM*	16.4µM*	.
Cn1c(N)c(C(=O)COC(=O)c2ccnc3ccccc23)c(=O)n(C)c1=O	-4.0%	3.3	-7.8%	-3.2%	-9.0%
COC(=O)/C(=C\Nc1cccc(Cl)c1C)c1ncc(C(F)(F)F)cc1Cl	10.5%	-5.1	?	1.7%	17.1%
COc1cc(OC)cc(C(=O)Nc2cccc(C(C)=O)c2)c1	1.7%	3.6	-15.3%	-10.0%	10.2%
O=C(NCc1ccccc1)c1ccc(CSc2ccccc2)o1	-15.8%	-90.5*	-17.1%	-11.8%	-1.1%
CC1CCC(NC(=O)c2ccc3c(c2)S(=O)(=O)c2ccccc2C3=O)CC1 (stereo unspecified)	-1.2%	-3.9	14.6µM*	?	-1.4%
SMILES	HT1080 IDH1KD tx	IL-1B inflam inh	DT40 TDP1 no CPT	TDP1 cell CPT	HT1080NT lethal
COc1ccc(-c2cc3c(=O)n(CC(=O)Nc4cccc(Cl)c4)nc(C)n3n2)cc1	-0.9%	4.3	?	14.6µM*	-3.8%
O=C(Nc1ccc(S(=O)(=O)N2CCCc3ccccc32)cc1)C1CCCO1 (stereo unspecified)	-24.1%	28.8	?	?	-0.4%
COc1cc(C(=O)Nc2ccc(Br)cc2C(=O)c2cc(OC)c(OC)c(OC)c2)cc(OC)c1OC	?	29.3	3.66µM*	13µM*	?
Cc1ccc(N(Cc2ccccc2)C(=O)CSC(C)C(=O)Nc2cc(C)on2)cc1 (stereo unspecified)	?	12.6	?	?	-18.7%
COC(=O)[C@@]12C[C@@H](CC(=O)N3CCN(C(=O)c4ccco4)CC3)C(=O)N(Cc3ccccc3)C1=CCC(C)(C)C2	-1.2%	-4.8	14.6µM*	?	9.5%
COc1ccc(CCCc2nnc(SCC(=O)Nc3ccc(C)cc3C)o2)cc1	.	.	?	-29.0%	.
Cc1ccc(N=Nc2c(N)nn3c(C)cc(C)nc23)cc1	21.1%	-9.7	23.1µM*	?	22.8%
COc1ccc(N(C(=O)c2snc(C(N)=O)c2N)C(C(=O)NC2CCCC2)c2ccco2)c(OC)c1 (stereo unspecified)	?	-70.0*	23.1µM*	?	-17.8%
Cc1ccc2c(c1)N(C(=O)CCC(=O)NCCCN1CCC(Cc3ccccc3)CC1)CCO2	?	-28.2	18.4µM*	?	?
Cc1ccc(NC(=O)C2SC(=Nc3ccccc3)C(C(=O)Nc3ccc(Cl)cc3)=C2N)cc1 (stereo unspecified)	-26.4%	-15.6	18.4µM*	6.51µM*	-22.0%
Fc1ccccc1COc1ccc2ccccc2c1CNc1nn[nH]n1	16.4µM*	26.9	-17.8%	-5.2%	13µM*
COc1ccc2nc(N=Nc3ccc(O)c4ccccc34)sc2c1	5.8µM*	-0.2	1.3µM*	1.3µM*	7.31µM*
O=C1NC(Cc2ccc(O)cc2)c2nc3ccccc3c(=O)n2-c2ncccc21 (stereo unspecified)	-5.9%	22.4	?	22.8%	-15.6%
CCc1nnc(NC(=O)CCN(c2cc(C)cc(C)c2)S(=O)(=O)c2ccc(Cl)cc2)s1	-7.6%	89.3	18.4µM*	?	0.9%
COc1cccc(CNC(=O)c2c(OC)cc(=O)n3c2CCN(C(=O)c2ccccc2Cl)CC3)c1	.	.	-7.6%	0.8%	.
CC(=O)Nc1cncc(-c2ccccc2N(C)C)n1	25.1%	20.3	-16.8%	-6.8%	?
O=C(C[n+]1ccccc1)Nc1ccccc1Br	3.0%	11.3	-10.3%	1.6%	?
CCOC(=O)c1c(C)c(C(=O)Nc2ccc3c(c2)OCCO3)c(C)n1CC	?	16.2	11.2µM*	10µM*	?
COc1cc(Cl)c(CN2CCOc3ccc(CN4CCCCC4CO)cc3C2)cc1OC (stereo unspecified)	.	.	?	0.9%[9.04 µM]	.
Cc1cc(C)c2c(n1)sc1c(N3CCN(C)CC3)ncnc12	-0.3%	.	13µM*	?	2.7%
CCN(CC)CCN1C(=O)C(=O)/C(=C(/O)c2ccc(S(=O)(=O)N3CCOCC3)cc2)C1c1ccccc1 (stereo unspecified)	8.3%	-14.4	2.7%	1.1%	5.9%
COc1ccc(S(=O)(=O)N2CCc3ccccc32)cc1NC(C)=O	?	20.4	-29.5%	-3.0%	9.2µM*
